The source made the active and inactive calls. How the source made its calls: active means hit-call score of the fitted dose curve at least 0.9, where 1 is the maximum; inactive means score below 0.9.

A short description of the assay: ATG_GATA_CIS: Attagene CIS-FACTORIAL HepG2 Assay for human GATA Binding Protein (AID 2282944). The conditions noted are these: HepG2 GATA cis-element reporter, Attagene multiplex mRNA; actives raise or lower the signal. An outline of the steps: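 DMSO serves as negative control and baseline for bidirectional fitting of reporter mRNA changes. HepG2 cells bearing transiently transfected cis-promoter reporters were exposed 24 h; transcripts detected via RT-PCR and capillary electrophoresis.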
In the case of `Cc1ccc(N=C=O)cc1N=C=O`, the molecule was classed as inactive.

With `[As]#[In]`, the result was inactive. The result for `CCCCCCCCOC(=O)c1ccc(C(=O)OCCCCCCCC)c(C(=O)OCCCCCCCC)c1` reads “inactive”; that for `CCOC(=O)[C@]1(c2ccccc2)Oc2ccccc2[C@@H]1N`, “inactive”; that for `CN(C)C(=O)Nc1ccc(Cl)cc1`, “inactive”. The result for `Nc1ccc(N=Nc2ccccc2)cc1` reads “inactive”; that for `O=P(OCCCl)(OCCCl)OCCCl`, “inactive”. With `C=CCc1ccc2c(c1)OCO2`, the call was inactive. As for `CC(C)(C)C(O)(CCc1ccc(Cl)cc1)Cn1cncn1` (stereo not drawn), the outcome was inactive. For `CCC12COCN1COC2`, the result was inactive. Regarding `N#CC(Br)(Br)C(N)=O`, the result was inactive.

On to `COC(=O)c1ccccc1N`, for which the outcome was inactive. Turning to `O=C(N[C@H](c1ccccc1)[C@@H]1CN2CCC1CC2)c1c(Cl)ccc(C(F)(F)F)c1Cl`, the outcome was inactive. The result for `CN(C)c1ccc(C(=O)c2ccc(N(C)C)cc2)cc1` reads “inactive”; that for `O=C(Oc1ccc(Br)cc1)N1CCN2CCC1CC2`, “inactive”.

On to `Cc1cc(N=Nc2ccccc2C)ccc1N`, for which the outcome was inactive. Consider `OCCCl`, for which the molecule was classed as inactive. The result for `CC(C)COC(=O)c1ccccc1C(=O)OCC(C)C` reads “inactive”; that for `Clc1ccc(C(c2ccc(Cl)cc2)C(Cl)(Cl)Cl)cc1`, “inactive”; that for `Clc1ccc(Cl)c(Cl)c1`, “inactive”. The result for `O=[N+]([O-])C(Br)(CO)CO` reads “inactive”; that for `OCCOCCO`, “inactive”; that for `Nc1ccc(Cc2ccc(N)cc2)cc1`, “inactive”.

Regarding `Nc1cc(Cl)cc(C(=O)O)c1Cl`, the molecule was classed as inactive.

On to `C1=Cc2cccc3cccc1c23`, for which the call was inactive. `ClCCOCCCl`: the result was inactive. The result for `Cc1cccc(N)c1N` reads “inactive”; that for `CC(C)(O)c1cnn2c(-c3ccc(F)c(-c4c(F)cccc4C#N)c3)cnc2n1`, “inactive”.
